The list is not random: actives were taken first. Their share in the collection is about 12%.
Shiga inhibitor: inhibitors of Shiga toxin in Vero cells; inhibition, % at 38.7 µM; actives 9.2% (n = 290,000); AID 2315; Vero cells, Shiga toxin protein synthesis inhibition reporter; in the data active = inhibition mostly above about 28%, no sharp cut-off; inactive = mostly below about 43%
NS1 function inh: blocks influenza NS1 protein function | Potency, µM (doses to about 46.1 µM) | actives 0.4% (n = 270,000); note: actives are rising curves; nearly all actives have a fitted effect of over 50% in size
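In this qHTS, NS1 from influenza A is expressed in budding yeast, where it slows growth. Cells are switched from glucose to 2% galactose medium (pH 6.0, -URA), treated with compound, and growth recovery is read at OD600.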
Cycloheximide cs: affects cycloheximide protein synthesis inhibition readout, counter-screen. actives 12% (n = 300,000). max response, %. cell reporter, cycloheximide protein synthesis inhibition counterscreen; in the data active = max response mostly above about 13%, no sharp cut-off; inactive = mostly below about 14%; note: read at 38.3 µM for the half of the compounds with a filed dose
SARS PLP yeast: blocks SARS-CoV papain-like protease in a yeast assay. actives 0.19% (n = 330,000). S. cerevisiae expressing SARS-CoV PLpro, growth rescue. Potency, µM (top dose mostly 32.9 µM), usual class: activators; note: nearly all actives have a fitted effect of over 55% in size
NS1 inh valid: validation of influenza NS1 protein function inhibitors; shares compounds with NS1 function inh; influenza NS1 function cell assay, 15-point titration; activity change, negative = inhibition, % at 32.9 µM; 1,400 tested, under 10 active
PR8 titer: influenza NS1 inhibitors: inhibition of influenza A/PR/8/34 replication; shares compounds with NS1 function inh; MDCK infected influenza A/PR/8/34, virus titer TCID50; hits give low values; virus titer (log TCID50), log10 TCID50 at 5 µM; actives 30% (n = 95); call rule not given here
A number is an active result; 0 = inactive; ? = inconclusive; - = no result given; + = active, no number. Unless noted, calls come from the whole dose curve.

SMILES | Shiga inhibitor | NS1 function inh | Cycloheximide cs | SARS PLP yeast | NS1 inh valid | others
CCOc1ccc(NC(=O)CCS(=O)(=O)c2ccc3c(c2)CCCN3C(C)=O)cc1 | 0 | 11µM | 0 | 0 | 0
O=C(Nc1cccnc1)Nc1cc(Cl)cc(Cl)c1 | 0 | 0 | 0 | 0 | -
C=C[C@@H]1CN2CC[C@@H]1C[C@H]2[C@H](O)c1ccnc2ccc(OC)cc12 | - | 0 | - | - | -
CN(CC(=O)Nc1cccc2ccccc12)C(=O)c1cccc(S(=O)(=O)N(C)C)c1 | 0 | ? | 0 | 0 | 0
CCOC(=O)C1CCCN(C(=O)c2ccccc2NS(=O)(=O)c2ccc(F)cc2)C1 (centres undefined) | - | - | - | 0 | -
CCc1ccc2nc3sc(C(=O)N4CCc5ccccc54)c(N)c3cc2c1 | 0 | 0 | 0 | 0 | -
COc1ccc(-c2cn[nH]c2N)c(OC)c1 | 0 | 8.9µM | 0 | 0 | 0
COc1ccc([C@H]2CC(=O)C=C(c3c(OC)cccc3OC)C2)cc1 | - | - | - | 0 | -
O=C(NNc1nc(-c2ccc(Cl)cc2)cs1)c1ccco1 | 41 | 3.2µM | 39 | 0 | 0
C=CCOc1ccccc1CNCCNC(=O)c1nonc1N | 0 | ? | 0 | 0 | -
COc1cccc(C(=O)Nc2ncc3c(n2)CC(c2ccc(OC)cc2OC)CC3=O)c1 (centres undefined) | 0 | 10µM | 0 | 0 | 0
CC(=O)OC1C2CCCC1C(N1CCCC1)CC2 (centres undefined) | 0 | ? | 0 | 0 | 0
COc1ccc(-c2nc(SCc3ccccc3)n(S(C)(=O)=O)n2)cc1 | 0 | 0 | 0 | 0 | -
O=C(Nc1nnc2n1CCS2)c1ccco1 | 0 | ? | 0 | 0 | 0
C/C=C/C(=O)[C@@H](C)[C@@H](/C=C/C[Si](C)(C)C)C(C)C | 0 | - | 0 | - | -
Cc1ccc(NC(=S)N2CCN(Cc3ccccc3)CC2)c(C)c1 | 0 | ? | 0 | 0 | 0
COC(=O)c1ccc2c(c1)C(=O)/C(=C/c1ccc(C)cc1)O2 | 0 | 10µM | 0 | ? | 0
O=C(NNc1nc(-c2ccccc2)cs1)c1ccco1 | 0 | 4µM | 12 | 0 | 0
O=C(NCCN1C(=O)S/C(=C\c2cccc(Cl)c2Cl)C1=O)C1=COCCO1 | 0 | 0 | 0 | 0 | -
CC(=O)Nc1ccc(S(=O)(=O)Oc2ccc(C(=S)N3CCC(O)CC3)cc2)cc1 | 0 | ? | 0 | 0 | 0
Cc1cnc(C(=O)OCc2ccc(Br)cc2F)cn1 | 0 | 0 | 0 | 0 | -
NC(=O)CCN1CCN(Cc2nc(C(c3ccccc3)c3ccccc3)no2)CC1 | 0 | 0 | 0 | 0 | -
COc1ccc2cc(C3(C)NC(=O)N(CC(=O)NCC(F)(F)F)C3=O)ccc2c1 (centres undefined) | 0 | 0 | 0 | 0 | -
C/C(=N\NC(=O)CNc1cccc(C(F)(F)F)c1)c1ccc(Br)cc1 | 0 | 0 | 0 | 0 | -
CC(C)(C)OC(=O)C[C@@H]1C/C=C\C[C@@H](CC(=O)N(CCO)Cc2ccccc2)C(=O)NC[C@H](c2ccccc2)OC1=O | - | - | - | 0 | -
SMILES | Shiga inhibitor | NS1 function inh | Cycloheximide cs | SARS PLP yeast | NS1 inh valid | others
COc1ccccc1-c1nnc(SCC(=O)Nc2ccc(Cl)cc2Cl)o1 | 0 | 0 | 0 | 0 | -
CCOc1cccc(C(=O)Nc2cccc(C(=O)NC(C)(C)C)c2)c1 | 0 | 0 | 0 | 0 | -
NC(=O)C1CCN(C(=O)C23CC4CC(CC(C4)C2)C3)CC1 | 0 | ? | 0 | 0 | 0
Cc1cc(C)c(NC(=O)CNC(=O)c2ccc(-n3cncn3)c([N+](=O)[O-])c2)c(C)c1 | - | - | - | 0 | -
Cc1ccc(C)c(N2CCN(C(=O)CCNC(=O)Cn3ccc4ccccc4c3=O)CC2)c1 | 0 | ? | 0 | 0 | 0
Cn1ncc(Cl)c1C(=O)Nc1nnc(C2CC2)s1 | 0 | 0 | 0 | 0 | -
Nc1c2nc(-c3ccccc3)[nH]c(=O)c2nc(=O)n1-c1ccccc1 | 0 | 0 | 0 | 0 | -
O=C(Cn1c2c(sc1=O)C1c3ccccc3OCC1CS2)Nc1ccc(Cl)c(Cl)c1 (centres undefined) | 0 | 20µM | 0 | 0 | 0
COc1ccccc1-n1cc(-c2ccccc2)c2c(=S)nc[nH]c21 | 0 | 14µM | 0 | 0 | 0
COc1cc(C)c(C(N)=O)c(OC)n1 | 0 | ? | 0 | 0 | 0
Cc1ccc(S(=O)(=O)Nc2ccc3nc(-c4cccn4C)[nH]c3c2)cc1 | 37 | 1.6µM | 24 | 0 | 0 | PR8 titer=0
COc1ccc(CCC(=O)Nc2ccc(OC)c(S(=O)(=O)N3CCCCC3)c2)cc1 | - | - | - | 0 | -
Cc1ccc(S(=O)(=O)N2CCC(=O)N(C(COCc3ccc(Cl)cc3Cl)Cc3ccccc3)CC2)cc1 (centres undefined) | 0 | ? | 0 | 0 | 0 | PR8 titer=7.5
Cc1ccsc1/C=C(\C(=O)c1ccc(OC(C)C)cc1)c1nc2ccccc2o1 | + | 14µM | 122 | 0 | 0
Cc1cc(O)ccc1Nc1nc(-c2sc(N)nc2C)cs1 | 0 | 11µM | 0 | 0 | 0
COc1cc(C(=S)N2CCCC2)cc(OC)c1O | 0 | 3.98µM | 0 | 0 | 0
Cc1ccc(-c2csc(N)n2)s1 | 0 | ? | 23 | 0 | 0
COc1ccc(-c2cc(C(=O)OCC(=O)c3ccc(C)c([N+](=O)[O-])c3)c3ccccc3n2)cc1 | 0 | ? | 0 | 0 | 0
CC(C)C[C@H](NC(=O)c1nc[nH]c1C(=O)NC(c1ccccc1)c1ccccc1)C(=O)OC(C)(C)C | 0 | 10µM | 0 | 0 | 0
CN(C)/C=C1\SC(=S)N(c2ccc(Br)cc2)C1=O | 46 | ? | 34 | 0 | 0
Cc1[nH]nc(N=CC2=C(O)CC(C)(C)CC2=O)c1-c1ccccc1 | 0 | 0 | 0 | 0 | -
Cc1ccc(C(=O)Nc2nc(=O)n(C(=O)CC(C)C)s2)cc1 | 0 | 0 | 0 | 0 | -
CCOC(=O)C1=C(C)Nc2nc(SCC)[nH]c(=O)c2C1c1ccncc1 (centres undefined) | 0 | ? | 0 | 0 | 0
Clc1ccc(/C=C\c2nc(Cl)c(-c3ccc(Cl)cc3)c(Cl)n2)cc1 | - | 0 | - | - | -
COC(=O)c1[nH]c2ccc(C)cc2c1NS(=O)(=O)c1ccc(F)c(C)c1 | 0 | 1.8µM | 0 | 0 | 0
SMILES | Shiga inhibitor | NS1 function inh | Cycloheximide cs | SARS PLP yeast | NS1 inh valid | others
Cc1ccc(S(=O)(=O)Nc2nc3ccccc3nc2NCC2CCCO2)c(C)c1 (centres undefined) | 0 | 0 | 0 | 0 | -
Cc1cc(C)cc(NC(=O)CN2CCN(C(=O)C3CCCO3)CC2)c1 (centres undefined) | 0 | 0 | 0 | 0 | -
Cc1ccc(C(=O)NC(=S)Nc2cccc(NC(=O)c3ccccc3Cl)c2)cc1[N+](=O)[O-] | 0 | 11µM | 0 | 0 | ?
Cn1c(=O)c(C(=O)COC(=O)c2cc(C3CC3)nc3ccccc23)c(N)n(Cc2ccccc2)c1=O | 0 | 0 | 0 | 0 | -
Cc1ccc(C)c(N2CCN(C(=O)C3CCN(S(=O)(=O)c4cccc5nsnc45)CC3)CC2)c1 | 0 | ? | 0 | 0 | 0 | PR8 titer=0
CC(=O)c1c(COC(=O)c2cccnc2)nc2ccccc2[n+]1[O-] | 0 | 5.01µM | 0 | 0 | 0
COc1ccc(-c2cc(C(=O)O)[nH]n2)cc1OC | 0 | 0 | 0 | 0 | -
O=C(CSCc1ccc(Br)cc1)NC1CC1 | 0 | 0 | 0 | 0 | -
COc1ccc(C2CC(=O)c3cnc(N4CCc5ccccc54)nc3C2)c(OC)c1 (centres undefined) | 0 | 0 | 0 | 0 | -

From PubChem
